CD11b adhes enh = CD11b/CD18-fibrinogen binding enhancement | K562 CD11b/CD18 adhesion to fibrinogen, ATPlite luminescence | activation, % at 10 µM | hit rate 0.07% among 93,000 | AID 1499;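 active = 10 µM primary screen giving 50% or more activity, confirmed by 40% or more on retest at that dose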
Phagocyt inh = blocks phagocytosis by macrophages. J774A.1 macrophage IgG-bead phagocytosis, imaging. inhibition, % at 5 µM. hit rate 0.07% among 110,000;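 active = inhibition above the mean of the plate negative controls plus 5 SD, cut at about 13% in these data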;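 also: phagocytic index as fraction of beads internalized from green versus red external bead signal; plate controls were DMSO negative control for no effect and cytochalasin-D positive control for full effect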
MRP reversal = MRP-mediated drug resistance reversal. H69AR cells + 2 uM doxorubicin, CellTiter-Glo, 72 h. differential viability (reversal), % at 10 µM. hit rate 0.04% among 85,000;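 active = viability drop by adding the cancer drug above about 55%, with treated viability meeting a 40% cutoff, limit read from the data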;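 also: viability without doxorubicin minus viability with 2 µM doxorubicin for each compound; larger differential means the compound sensitizes cells more to doxorubicin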
Mac1 fbg inh = inhibitors of human CD11b/CD18 binding to fibrinogen | P05107+P11215 | K562 CD11b/CD18 adhesion to fibrinogen, ATPlite luminescence; Mn2+ added to activate the integrin | inhibition, % at 10 µM | hit rate 0.54% among 93,000 | AID 1497;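 active = primary inhibition of 50% or more at 10 µM, then 40% or more on retest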
FAK inh = inhibitors of human focal adhesion kinase; AID 727; Q05397; inhibition, %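 (tested at 7 µM)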; hit rate 0.84% among 97,000; biochemical FAK kinase activity assay;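 also: 0% = DMSO and 100% = reference compound high control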
MRP1 act = activators of MRP-1 | H69AR cells + doxorubicin, viability rescue, CellTiter-Glo | viability increase, % at 10 µM | hit rate 0.61% among 140,000 | AID 799;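 active = viability gain under doxorubicin at or above a set limit, the compound median plus 3 SD, cut at about 4.7% in these data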;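 also: MRP-1 overexpressing cells given doxorubicin 25 µM after compound pretreatment; 18-22 h compound pretreatment then 72 h with doxorubicin before readout; 0% = doxorubicin-only wells and 100% = vehicle-treated cells without doxorubicin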
FAK inh conf = FAK (human) inhibition confirmed. FAK kinase biochemical inhibition assay. inhibition, % at 7 µM. shares compounds with FAK inh. AID 794. hit rate 28% among 750
* hit, by the source's call; · = not tested or not shown. A selection: hits, their analogues and other compounds. The true share with any hit is near 1.5%. Rule as the data show it, unless noted: active = inhibition above about 19%; inactive = the rest.

SMILES	CD11b adhes enh	Phagocyt inh	MRP reversal	Mac1 fbg inh	FAK inh	MRP1 act	FAK inh conf
CC(=O)Nc1nc(=S)ss1	-3.0	-0.5	9.9	9.3	-2.2	-2.0	·
CC(C)c1ccc(NC(=O)COC(=O)CSc2nnc(N)s2)cc1	3.8	·	·	10.8	·	-2.1	·
O=C1c2ccccc2C(=O)c2c(NCc3cccnc3)cccc21	·	·	·	·	27.7*	-3.1	11.2
Cc1cc(C)n(-c2ccc(C(=O)OCC(=O)Nc3ccc([N+](=O)[O-])cc3)cc2)n1	·	-8.4	·	·	·	-0.8	·
COc1cc(C2CC(=O)c3cnc(N4CCN(Cc5ccccc5)CC4)nc3C2)cc(OC)c1OC (centres undefined)	4.0	-1.0	-27.6	5.6	19.2*	-2.9	5.4
CC(/C=C/c1ccccc1)NC(N)=O (centres undefined)	-7.6	-0.2	10.2	-5.7	-0.7	0.0	·
COc1ccccc1C1(CC(=O)N2CCCCC2)CCOC(C(C)C)C1 (centres undefined)	-6.1	0.1	-2.4	-3.6	-2.1	-0.6	·
CCOc1ccc(C2C(C#N)=C(N)SC(N)=C2C#N)c(OCC)c1	-1.5	-0.5	·	-1.9	-4.3	-1.7	·
COC(=O)C1C(=O)c2c([nH]c(C(=O)OC3CCCC3C)c2C)CC1C (centres undefined)	0.6	-0.3	-9.0	2.0	·	1.3	·
CC(=O)[C@@H]1[C@@H]2C(=O)N(C3CCCCC3)C(=O)[C@@H]2C2c3ccccc3C=CN21 (some centres undefined)	0.9	-2.4	13.2	6.0	12.7	-4.0	·
Cc1cc(Nc2ccccc2)nc(NCc2ccccc2)n1	-10.0	-4.2	·	100.4	·	-5.6	·
O=c1cc(-c2cccc3ccccc23)[nH][nH]1	·	·	-0.1	·	23.3*	-2.5	-0.4
COc1ccc(-c2coc3cc4oc(=O)cc(C)c4cc23)cc1F	0.8	-0.5	·	24.7	35.8*	-4.0	22.6*
O=P(O)(O)c1ccccc1OCc1ccccc1	-2.1	-1.1	-7.3	-9.4	83.8*	-0.3	80.8*
CCOC(=O)C1=C(c2ccccc2)OC(N)=C(C#N)C1c1cccs1 (centres undefined)	-1.2	-1.3	·	7.8	25.8*	-1.8	20.0*
Cc1ccc(NC(=O)CN2C(=O)S/C(=C/c3ccc(-c4cc(C(=O)O)ccc4C)o3)C2=O)cc1C	61.2*	4.3	1.7	39.2	75.1*	-0.3	18.6
COc1cccc(C(=O)N(Cc2ccc(N(C)C)cc2)C2CCS(=O)(=O)C2)c1 (centres undefined)	-1.4	0.1	5.2	2.5	0.2	-1.2	·
O=C(NCc1ccco1)C(c1ccccc1)N(C(=O)Cc1cccs1)c1ccccc1F (centres undefined)	·	·	7.1	·	-9.2	-0.8	·
O=C1Nc2ccccc2Nc2ncccc21	-3.9	-1.8	·	-1.2	38.7*	-2.7	12.2
CC(C)c1nc(SCC(=O)Nc2nc3c(s2)CCCC3)c2ccccc2n1	-2.7	-0.5	·	56.6	19.6*	-2.3	8.1
COc1ccc(O)c(/C=N/NC(=O)c2ccc(OCc3cccc(Br)c3)cc2)c1	·	·	·	·	18.8*	-2.2	8.9
Cc1cc(C)n(CC2CC(=O)N(c3ccc(Cl)c(Cl)c3)C2=O)n1 (centres undefined)	-1.2	·	10.8	-17.3	·	-0.6	·
O=C(CN1CC(c2ccccc2)CC1=O)N/N=C/c1cc(Br)ccc1O (centres undefined)	·	-0.2	·	·	·	0.9	·
CCCOc1ccc(/C=N/NC(=O)c2ccc(Cn3cc([N+](=O)[O-])cn3)o2)cc1	3.3	-0.8	·	-8.7	23.9*	-0.5	18.5
Cc1nnc(NC(=O)CSc2nc(C(C)C)nc3ccccc23)s1	-0.4	-0.7	·	-4.8	46.1*	-1.9	22.8*
Cc1cc(NCCCN)nc(-c2ccccc2O)n1	-2.1	3.7	6.8	9.5	20.8*	-4.9	12.1
COc1ccc(NC(=O)CSc2ccc3c4c(cccc24)C(=O)c2ccccc2-3)cc1	·	·	·	·	3.7	-6.2	·
Cc1cc(NC(=O)CSc2nc(C(C)C)nc3ccccc23)no1	-5.0	1.0	-24.2	9.8	44.8*	-5.4	27.9*
Cc1ccc(CNn2cnnc2SCc2ccc(F)cc2)cc1	·	·	3.5	·	-0.7	-3.1	·

High-throughput results deposited in PubChem BioAssay by several laboratories.
